Values joined by “and” are separate entries in the source; they are usually repeats but may differ in a detail not shown here. Equal entries are not always repeated. The campaign covered roughly 5,500 compounds. About 2,000 (36%) were called active. Another 18% or so got no clear call; they are omitted. Rule as the data show it: active = normalized growth mostly below about 0.91 (no sharp cut-off); inconclusive = no clear call, values can overlap the other calls; inactive = mostly above about 0.92. The list shows a part of the results.
Experiment: chemical genetic growth profiling, strain panel (AID 1159580);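 also: tested at 20 µM; growth read once vehicle control cultures reached saturation at 30 °C; 1 = growth at the plate median or of vehicle wells; lower values mean less growth of the strain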
Settings: S. cerevisiae deletion strains, growth OD

Compound: CN(C)c1ccc(C(=C2C=CC(=[N+](C)C)C=C2)c2ccc(N(C)C)cc2)cc1
- normalized growth (locus YAL013W, strain DEP1, stronger effect = lower value): 0.362 (active)
- normalized growth (locus YAL021C, strain ccr4, stronger effect = lower value): 0.479 (active)
- normalized growth (locus YAL026C, strain drs2, stronger effect = lower value): 0.563 (active)
- normalized growth (locus YAL030W, strain snc1, stronger effect = lower value): 0.453 (active)
- normalized growth (locus YBL061C, strain skt5, stronger effect = lower value): 0.535 (active)
- normalized growth (locus YBR009C, strain hhf1, stronger effect = lower value): 0.486 (active)
- normalized growth (locus YBR021W, strain FUR4, stronger effect = lower value): 0.603 (active)
- normalized growth (locus YBR023C, strain chs3, stronger effect = lower value): 0.506 (active)
- normalized growth (locus YBR171W, strain sec66, stronger effect = lower value): 0.717 (active)
- normalized growth (locus YBR229C, strain ROT2, stronger effect = lower value): 0.353 (active)
- normalized growth (locus YBR231C, strain swc5, stronger effect = lower value): 0.551 (active)
- normalized growth (locus YBR279W, strain paf1, stronger effect = lower value): 0.463 (active)
- normalized growth (locus YCL011C, strain gbp2, stronger effect = lower value): 0.524 (active)
- normalized growth (locus YCL016C, strain dcc1, stronger effect = lower value): 0.473 (active)
- normalized growth (locus YCL029C, strain bik1, stronger effect = lower value): 0.507 (active)
- normalized growth (locus YCL069W, strain vba3, stronger effect = lower value): 0.57 (active)
- normalized growth (locus YCR088W, strain abp1, stronger effect = lower value): 0.563 (active)
- normalized growth (locus YDL005C, strain med2, stronger effect = lower value): 0.67 (active)
- normalized growth (locus YDL035C, strain GPR1, stronger effect = lower value): 0.317 (active)
- normalized growth (locus YDL040C, strain nat1, stronger effect = lower value): 0.48 (active)
- normalized growth (locus YDL074C, strain BRE1, stronger effect = lower value): 0.492 (active)
- normalized growth (locus YDL101C, strain DUN1, stronger effect = lower value): 0.397 (active)
- normalized growth (locus YDL185W, strain tfp1, stronger effect = lower value): 0.433 (active)
- normalized growth (locus YDL192W, strain arf1, stronger effect = lower value): 0.462 (active)
- normalized growth (locus YDR001C, strain nth1, stronger effect = lower value): 0.562 (active)
- normalized growth (locus YDR069C, strain doa4, stronger effect = lower value): 0.61 (active)
- normalized growth (locus YDR101C, strain arx1, stronger effect = lower value): 0.486 (active)
- normalized growth (locus YDR137W, strain rgp1, stronger effect = lower value): 0.77 (active)
- normalized growth (locus YDR159W, strain sac3, stronger effect = lower value): 0.75 (active)
- normalized growth (locus YDR162C, strain NBP2, stronger effect = lower value): 0.316 (active)
- normalized growth (locus YDR195W, strain ref2): 1.06 (inactive)
- normalized growth (locus YDR297W, strain sur2, stronger effect = lower value): 0.537 (active)
- normalized growth (locus YDR318W, strain mcm21, stronger effect = lower value): 0.487 (active)
- normalized growth (locus YDR334W, strain swr1, stronger effect = lower value): 0.578 (active)
- normalized growth (locus YDR335W, strain msn5, stronger effect = lower value): 0.577 (active)
- normalized growth (locus YDR388W, stronger effect = lower value): 0.435 (active)
- normalized growth (locus YDR392W, strain spt3, stronger effect = lower value): 0.658 (active)
- normalized growth (locus YDR502C, strain sam2, stronger effect = lower value): 0.534 (active)
- normalized growth (locus YEL003W, strain gim4, stronger effect = lower value): 0.547 (active)
- normalized growth (locus YEL037C, strain rad23, stronger effect = lower value): 0.565 (active)
- normalized growth (locus YEL061C, strain CIN8 (second series), stronger effect = lower value): 0.569 (active)
- normalized growth (locus YEL061C, strain CIN8, stronger effect = lower value): 0.347 (active)
- normalized growth (locus YER015W, strain faa2, stronger effect = lower value): 0.574 (active)
- normalized growth (locus YER016W, strain bim1, stronger effect = lower value): 0.494 (active)
- normalized growth (locus YER110C, stronger effect = lower value): 0.586 (active)
- normalized growth (locus YER111C, strain swi4, stronger effect = lower value): 0.744 (active)
- normalized growth (locus YER155C, strain BEM2 (second series), stronger effect = lower value): 0.826 (active)
- normalized growth (locus YER155C, strain BEM2, stronger effect = lower value): 0.411 (active)
- normalized growth (locus YER167W, strain BCK2, stronger effect = lower value): 0.334 (active)
- normalized growth (locus YFR010W, strain ubp6, stronger effect = lower value): 0.614 (active)
- normalized growth (locus YGL078C, strain dbp3, stronger effect = lower value): 0.493 (active)
- normalized growth (locus YGL086W, strain mad1, stronger effect = lower value): 0.406 (active)
- normalized growth (locus YGL167C, strain pmr1, stronger effect = lower value): 0.59 (active)
- normalized growth (locus YGL173C, strain kem1, stronger effect = lower value): 0.637 (active)
- normalized growth (locus YGL227W, strain vid30, stronger effect = lower value): 0.561 (active)
- normalized growth (locus YGL240W, strain doc1, stronger effect = lower value): 0.618 (active)
- normalized growth (locus YGL248W, strain PDE1, stronger effect = lower value): 0.345 (active)
- normalized growth (locus YGL253W, strain hxk2, stronger effect = lower value): 0.465 (active)
- normalized growth (locus YGR078C, strain PAC10, stronger effect = lower value): 0.321 (active)
- normalized growth (locus YGR135W, strain pre9, stronger effect = lower value): 0.509 (active)
- normalized growth (locus YGR229C, strain SMI1, stronger effect = lower value): 0.363 (active)
- normalized growth (locus YGR252W, strain gcn5, stronger effect = lower value): 1.33 [resistant] (active)
- normalized growth (locus YHR013C, strain ard1, stronger effect = lower value): 0.747 (active)
- normalized growth (locus YHR027C, strain rpn1, stronger effect = lower value): 0.525 (active)
- normalized growth (locus YHR030C, strain SLT2, stronger effect = lower value): 0.364 (active) and 1.08 (inactive)
- normalized growth (locus YHR079C, strain IRE1 (second series), stronger effect = lower value): 0.476 (active)
- normalized growth (locus YHR079C, strain IRE1, stronger effect = lower value): 1.26 [resistant] (active)
- normalized growth (locus YHR094C, strain hxt1, stronger effect = lower value): 0.455 (active)
- normalized growth (locus YHR129C, strain ARP1, stronger effect = lower value): 0.366 (active)
- normalized growth (locus YHR142W, strain chs7, stronger effect = lower value): 0.638 (active)
- normalized growth (locus YHR200W, strain rpn10, stronger effect = lower value): 0.459 (active)
- normalized growth (locus YIL066C, strain RNR3, stronger effect = lower value): 0.346 (active)
- normalized growth (locus YIL073C, strain SPO22, stronger effect = lower value): 0.67 (active)
- normalized growth (locus YIL125W, strain kgd1, stronger effect = lower value): 0.505 (active)
- normalized growth (locus YIR030C, strain dcg1, stronger effect = lower value): 0.493 (active)
- normalized growth (locus YJL092W, strain hpr5, stronger effect = lower value): 0.548 (active)
- normalized growth (locus YJL095W, strain BCK1 (second series), stronger effect = lower value): 0.525 (active)
- normalized growth (locus YJL095W, strain BCK1, stronger effect = lower value): 0.406 (active) and 1.08 (inactive)
- normalized growth (locus YJL115W, strain asf1, stronger effect = lower value): 0.651 (active)
- normalized growth (locus YJL129C, strain trk1, stronger effect = lower value): 0.795 (active)
- normalized growth (locus YJL134W, strain LCB3, stronger effect = lower value): 0.349 (active)
- normalized growth (locus YJL154C, strain vps35, stronger effect = lower value): 0.551 (active)
- normalized growth (locus YJL164C, strain tpk1, stronger effect = lower value): 0.548 (active)
- normalized growth (locus YJL166W, strain qcr8, stronger effect = lower value): 0.478 (active)
- normalized growth (locus YJL168C, strain set2, stronger effect = lower value): 0.448 (active)
- normalized growth (locus YJL187C, strain SWE1 (second series), stronger effect = lower value): 0.333 (active)
- normalized growth (locus YJL187C, strain SWE1, stronger effect = lower value): 0.521 (active)

Reference: PubChem BioAssay AID1159580 (chemical genetic matrix, 2015)
